Experimental data taken from PubChem BioAssay (NCI).
The panel holds about 83,000 compounds, 20% with a hit somewhere; the sample as a whole holds those more often.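 Plates (96-well) were seeded with cells, treated with compound at one concentration, and incubated for 48 hours before percent growth was determined.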 Unmarked numbers belong to inactive results. Activity calls are given as the source filed them. The calls were made as follows: active = growth percent below 10; inactive = the rest.

Test system: COLO 205 colon
Assay: NCI-60 one-dose screen, 48 h (100 = growth as untreated, 0 = no growth, -100 = all killed)
Details: 10 µM

Point of comparison: `CC/C(=C(/c1ccc(OCCN(C)C)cc1)c1ccc(OC(=O)CCCCC(=O)c2c(C)[nH]c(/C=C3\N=C(c4ccc[nH]4)C=C3OC)c2C)cc1)c1ccccc1`, growth 72%. Against it:
- Oc1[nH]c2ccc(Cl)cc2c1/C=c1/ccc2c(c1)N=C(c1cc(F)cc(F)c1)N=2 — higher, 77.1%
- COc1ccc2c(c1)C(=O)c1c-2c(=O)n(CCCN(C)C)c2cc(OC)c(OC)cc12 — higher, 100%
- CCCCCCCCCCCCCCCCN(C(C)c1ccccc1)S(=O)(=O)c1ccc(OC)c(N)c1 (stereo not drawn) — higher, 123%
- COc1ccc2c(c1)C(=O)c1c-2c(OCCN(C)C)nc2ccccc12 — lower, 23.4%
- CO/N=C(/C(=O)NC1C(=O)N2C(C(=O)O)=C(COC(N)=O)CSC12)c1ccco1 (stereo not drawn) — higher, 114%
- CC/C(=C(/c1ccc(OCCN(C)C)cc1)c1ccc(OC(=O)CCC(=O)c2c(C)[nH]c(/C=C3\N=C(c4ccc[nH]4)C=C3OC)c2C)cc1)c1ccccc1 — lower, 28.3%
- COc1ccc(/C=C2/CN(C(=O)c3ccccc3F)C/C(=C\c3ccc(OC)cc3)C2=O)cc1 — lower, 59.1%
- O=C(Nc1cccc(-n2cc(-c3ccncc3)c(-c3cc(O)cc(Cl)c3)n2)c1)c1ccc(N2CCOCC2)c(C(F)(F)F)c1 — higher, 80.5%
- COc1cccc(C(=O)Nc2ccc(CN3CCc4nc5cc(OC)c(OC)cc5cc43)cc2)c1 — lower, 44.1%
- CC(C)=CCc1cc(O)cc2c1OC(C=C(C)C)C1=C2C(=O)C2=C(C1=O)S(=O)(=O)CCN2 (stereo not drawn) — lower, 43.4%
- O=C(Nc1ccncc1)C(=O)c1cn(S(=O)(=O)c2cccc3ccccc23)c2ccccc12 — higher, 101%
- CCn1cc(C(=O)O)c(=O)c2cnc(N3CCCC3)nc21 — higher, 111%
- Cc1ccc(NC(=O)Nc2c(Cl)cccc2Cl)cn1 — higher, 135%
- Cc1ccc(NC(=O)CSc2nc3ccccc3c(=O)n2CCc2ccccc2)c(C(=O)O)c1 — higher, 103%
- O=C(Nc1ccccc1)Nc1cccc(-n2cc(-c3ccncc3)c(-c3ccc(O)c(Cl)c3)n2)c1 — higher, 111%
- COc1ccc(-c2nc(-c3nc4ccc(OC)cc4[nH]3)cc3c2[nH]c2ccccc23)cc1 — lower, 31.3%
- COc1ccc(-c2nc(-c3nc4cc(Cl)c(Cl)cc4[nH]3)c3ccccn23)cc1 — higher, 88.4%
- COc1ccc(/C=C2/CN(C(=O)c3ccc(C)cc3)C/C(=C\c3ccc(OC)cc3)C2=O)cc1 — higher, 97.6%
- COc1cc(-c2cc(/C=C/C(=O)c3ccc(F)c(F)c3)[nH]n2)cc(OC)c1OC — lower, 61.4%
- COc1ccc(/C(=C2\O[C@@H]([C@H]3COC(C)(C)O3)[C@H]3OC(C)(C)O[C@@H]23)c2cc(OC)c(OC)c(OC)c2)cc1O — higher, 121%
- CS(=O)(=O)Nc1ccc(Nc2c3ccccc3nc3cc([N+](=O)[O-])ccc23)cc1 — lower, 17.1%
- CCN(CC)CCC(=O)Nc1cccc2c1C(=O)c1c(c(O)c3ccccc3c1O)C2=O — lower, 51.3%
- CC(C)(C#N)Nc1ccccc1 — higher, 109%
- Cc1cc(O)c(C(C)(C)C)cc1Sc1cc(C(C)(C)C)c(O)cc1C — higher, 90.7%
- C[N+](C)(C)c1ncnc2nc[nH]c12 — higher, 104%
- N#CCCN(NC(=O)OCc1ccccc1)C(=O)OCc1ccccc1 — higher, 119%
- CSc1nn(-c2ccccc2)c2ncnc(Oc3ccccc3)c12 — higher, 118%
- CCCCOc1ccc(NC(=O)Nc2nnc(C)s2)cc1 — higher, 120%

For `COc1ccc2c(c1)O/C(=C\c1ncc([N+](=O)[O-])n1C)C2=O`, the growth was -49.2% (active).
`COc1ccc(/C=C2/CN(CCC#N)C/C(=C\c3ccc(OC)cc3)C2=O)cc1` was tested, and the growth was -52.3% (active).
For `Nc1ncn([C@@H]2O[C@H](CO)[C@@H](O)[C@H]2O)c(=O)n1`, the growth was 6.61% (active).
`N=C(N)c1ccc(-c2ccc(-c3ccccc3)o2)nc1` was tested, and the growth was -13% (active).
In the case of `COc1ccc2nc3cc(Cl)ccc3c(NCCNCC(C)O)c2c1` (stereo not drawn), the growth is reported as 8.35% (active).
For `N#CCCN1C/C(=C/c2ccc(Br)cc2)C(=O)/C(=C/c2ccc(Br)cc2)C1`, the growth was -93.9% (active).
In the case of `COc1ccc(-c2nsc3c2NC(=O)CC3c2ccc(F)cc2)cc1` (stereo not drawn), the growth is reported as 9.44% (active).
With `N=c1c2c(-c3ccccc3)c(-c3ccccc3)n(Cc3ccccc3)c2ncn1CCCO` the growth was -5.84% (active).
In the case of `Cc1cc(N(CCCNc2ccnc3cc(Cl)ccc23)Cc2cccs2)nc(Cl)n1`, the growth is reported as -37.9% (active).
In the case of `O=C1OCC2=C1C(c1cccc(Br)c1)c1cc3c(cc1N2CCO)CCC3` (stereo not drawn), the growth is reported as -29.1% (active).

Test system: DU-145 prostate
Assay: as above
Details: 10 µM

Point of comparison: `COc1cc(-c2cc(/C=C/C(=O)c3ccc(F)c(F)c3)[nH]n2)cc(OC)c1OC`, growth 72.9%. Against it:
- Oc1[nH]c2ccc(Cl)cc2c1/C=c1/ccc2c(c1)N=C(c1cc(F)cc(F)c1)N=2 — higher, 81.8%
- COc1ccc2c(c1)C(=O)c1c-2c(=O)n(CCCN(C)C)c2cc(OC)c(OC)cc12 — lower, 26.9%
- CCCCCCCCCCCCCCCCN(C(C)c1ccccc1)S(=O)(=O)c1ccc(OC)c(N)c1 (stereo not drawn) — higher, 116%
- COc1ccc2c(c1)C(=O)c1c-2c(OCCN(C)C)nc2ccccc12 — lower, 27%
- CO/N=C(/C(=O)NC1C(=O)N2C(C(=O)O)=C(COC(N)=O)CSC12)c1ccco1 (stereo not drawn) — higher, 127%
- CC/C(=C(/c1ccc(OCCN(C)C)cc1)c1ccc(OC(=O)CCC(=O)c2c(C)[nH]c(/C=C3\N=C(c4ccc[nH]4)C=C3OC)c2C)cc1)c1ccccc1 — lower, 21.4%
- COc1ccc(/C=C2/CN(C(=O)c3ccccc3F)C/C(=C\c3ccc(OC)cc3)C2=O)cc1 — lower, 42.1%
- O=C(Nc1cccc(-n2cc(-c3ccncc3)c(-c3cc(O)cc(Cl)c3)n2)c1)c1ccc(N2CCOCC2)c(C(F)(F)F)c1 — lower, 38%
- Nc1ncn([C@@H]2O[C@H](CO)[C@@H](O)[C@H]2O)c(=O)n1 — lower, 11.5%
- COc1cccc(C(=O)Nc2ccc(CN3CCc4nc5cc(OC)c(OC)cc5cc43)cc2)c1 — lower, 46.1%
- CC(C)=CCc1cc(O)cc2c1OC(C=C(C)C)C1=C2C(=O)C2=C(C1=O)S(=O)(=O)CCN2 (stereo not drawn) — lower, 56.4%
- N=C(N)c1ccc(-c2ccc(-c3ccccc3)o2)nc1 — higher, 103%
- COc1ccc2nc3cc(Cl)ccc3c(NCCNCC(C)O)c2c1 (stereo not drawn) — lower, 28.8%
- O=C(Nc1ccncc1)C(=O)c1cn(S(=O)(=O)c2cccc3ccccc23)c2ccccc12 — higher, 95.1%
- CCn1cc(C(=O)O)c(=O)c2cnc(N3CCCC3)nc21 — higher, 119%
- Cc1ccc(NC(=O)Nc2c(Cl)cccc2Cl)cn1 — higher, 123%
- Cc1ccc(NC(=O)CSc2nc3ccccc3c(=O)n2CCc2ccccc2)c(C(=O)O)c1 — higher, 117%
- O=C(Nc1ccccc1)Nc1cccc(-n2cc(-c3ccncc3)c(-c3ccc(O)c(Cl)c3)n2)c1 — lower, 71.1%
- COc1ccc(-c2nc(-c3nc4ccc(OC)cc4[nH]3)cc3c2[nH]c2ccccc23)cc1 — lower, 19.9%
- COc1ccc(-c2nc(-c3nc4cc(Cl)c(Cl)cc4[nH]3)c3ccccn23)cc1 — lower, 47.5%
- COc1ccc(/C=C2/CN(C(=O)c3ccc(C)cc3)C/C(=C\c3ccc(OC)cc3)C2=O)cc1 — higher, 93.5%
- COc1ccc(/C(=C2\O[C@@H]([C@H]3COC(C)(C)O3)[C@H]3OC(C)(C)O[C@@H]23)c2cc(OC)c(OC)c(OC)c2)cc1O — lower, 34.8%
- CCN(CC)CCC(=O)Nc1cccc2c1C(=O)c1c(c(O)c3ccccc3c1O)C2=O — lower, 51.2%
- COc1ccc(-c2nsc3c2NC(=O)CC3c2ccc(F)cc2)cc1 (stereo not drawn) — lower, 58.7%
- N=c1c2c(-c3ccccc3)c(-c3ccccc3)n(Cc3ccccc3)c2ncn1CCCO — lower, 34.5%
- CC(C)(C#N)Nc1ccccc1 — higher, 118%
- Cc1cc(O)c(C(C)(C)C)cc1Sc1cc(C(C)(C)C)c(O)cc1C — lower, 50%
- CC/C(=C(/c1ccc(OCCN(C)C)cc1)c1ccc(OC(=O)CCCCC(=O)c2c(C)[nH]c(/C=C3\N=C(c4ccc[nH]4)C=C3OC)c2C)cc1)c1ccccc1 — lower, 34.2%
- C[N+](C)(C)c1ncnc2nc[nH]c12 — higher, 116%
- Cc1cc(N(CCCNc2ccnc3cc(Cl)ccc23)Cc2cccs2)nc(Cl)n1 — lower, 50.2%
- N#CCCN(NC(=O)OCc1ccccc1)C(=O)OCc1ccccc1 — higher, 109%
- CSc1nn(-c2ccccc2)c2ncnc(Oc3ccccc3)c12 — higher, 101%
- CCCCOc1ccc(NC(=O)Nc2nnc(C)s2)cc1 — higher, 120%

In the case of `COc1ccc2c(c1)O/C(=C\c1ncc([N+](=O)[O-])n1C)C2=O`, the growth is reported as -19.2% (active).
For `COc1ccc(/C=C2/CN(CCC#N)C/C(=C\c3ccc(OC)cc3)C2=O)cc1`, the growth was 5.29% (active).
In the case of `N#CCCN1C/C(=C/c2ccc(Br)cc2)C(=O)/C(=C/c2ccc(Br)cc2)C1`, the growth is reported as -48.4% (active).
`CS(=O)(=O)Nc1ccc(Nc2c3ccccc3nc3cc([N+](=O)[O-])ccc23)cc1` was tested, and the growth was 8.04% (active).
With `O=C1OCC2=C1C(c1cccc(Br)c1)c1cc3c(cc1N2CCO)CCC3` (stereo not drawn) the growth was -28.9% (active).
